Test results reported in PubChem BioAssay AID2284364 (EPA ToxCast).
Several values for one entry are separate records, joined by “and”; a condition that tells them apart may be missing. Equal values may be shown once. Activity calls are given as the source filed them. The calls were made as follows: active = hit-call score of the fitted dose curve at least 0.9, where 1 is the maximum; inactive = score below 0.9.

Molecular target: Peroxisome proliferator-activated receptor gamma (Homo sapiens) (UniProt P37231)
Sequence (P37231 whole entry, looked up): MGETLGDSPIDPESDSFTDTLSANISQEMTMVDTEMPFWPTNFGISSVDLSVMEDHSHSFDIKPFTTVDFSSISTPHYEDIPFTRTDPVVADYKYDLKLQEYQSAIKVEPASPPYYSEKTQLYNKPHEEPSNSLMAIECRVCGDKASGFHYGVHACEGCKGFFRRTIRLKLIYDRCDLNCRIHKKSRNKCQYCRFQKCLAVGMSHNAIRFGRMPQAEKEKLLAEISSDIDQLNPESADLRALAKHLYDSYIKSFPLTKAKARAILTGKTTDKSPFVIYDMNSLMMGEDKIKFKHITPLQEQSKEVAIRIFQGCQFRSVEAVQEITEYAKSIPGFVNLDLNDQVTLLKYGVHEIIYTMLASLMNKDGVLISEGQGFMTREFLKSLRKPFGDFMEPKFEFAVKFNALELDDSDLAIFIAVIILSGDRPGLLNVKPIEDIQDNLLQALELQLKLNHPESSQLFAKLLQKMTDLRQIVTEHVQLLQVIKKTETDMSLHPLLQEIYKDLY
Assay: ERF_US_NR_hPPARG: Eurofins (ERF) Nuclear Receptor (NR) Cell Based Protein-Protein Interaction LeadHunter Assay for human Peroxisome Proliferator-activated Receptor-gamma (PPARg) Agonism
Procedure: ERF_US_NR_hPPARG is a cell-based, single-readout assay that uses extracted gene-proteins in a cell-line assay. Measurements were taken 5 hours after chemical dosing in a 384-well plate. See PPARgamma Human NHR Cell Based Agonist Protein-Protein Interaction Assay, DiscoverX.ERF_US_NR_hPPARG is an assay component calculated from the ERF_US_NR_hPPARG assay. It is designed to measure […] using a type of binding reporter as detected by scintillation counting with radiometry technology.Data from the assay component ERF_US_NR_hPPARG was analyzed at the assay endpoint, ERF_US_NR_hPPARG, in the positive analysis fitting direction relative to DMSO as the negative control and baseline of activity. Using a type of binding reporter, gain-of-signal activity can be used to understand changes in binding as they relate to gene PPARG. To generalize the intended target to other relatable targets, this assay endpoint is annotated to the nuclear receptor intended target family, where the subfamily is non-steroidal.
Cells were seeded in a total volume of 20 uL into white walled, 384-well microplates and incubated at 37C overnight prior to testing.Briefly, intermediate dilution of sample stocks was performed to generate 5X sample in assay buffer. 5 uL of 5X sample was added to cells and incubated at 37C for 300 minutes. Final assay vehicle concentration was 1%. The results are expressed as a percent efficacy of the control ligand.

| Structure (SMILES) | outcome | AC50 |
| --- | --- | --- |
| O=C(O)CCC(F)(F)C(F)(F)C(F)(F)F | inactive |  |
| NC(=O)c1nc(-c2cccc(-c3cc(F)ccc3OCC(F)(F)C(F)(F)F)c2)n[nH]1 | inactive |  |
| O=C(CC(=O)C(F)(F)C(F)(F)C(F)(F)F)c1cccs1 |  | 21.7 µM (active) and 23.7 µM (active) |
